Ins promoter up = insulin promoter activators in MIN6 cells, imaging, high-content screening, mouse beta cells | MIN6 insulin promoter-GFP reporter; active compounds read high | AID 1625, 2009 | z-score at 5 µM | actives 0.3% (n = 190,000);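 active = z-score above 3 at 5 µM with at least 500 cells counted in the well; inconclusive = wells under 500 cells, flagged as cytotoxic or low count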
Insulin prom inh = inhibitors of insulin promoter-driven GFP, primary screen, imaging, TRM-6 cells (human fetal islet line), eGFP reporter, cell count; reporter expression induced with tamoxifen; inhibition, % at 2 µM; actives 0.9% (n = 130,000);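 active = inhibition above the mean plus 3 SD, with well images judged a real hit on visual review, cut at about 60% in these data, passing the limit was not always enough; inconclusive = inhibition over the cutoff but images rejected on review; inactive = inhibition not above the cutoff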
Autophagy mod = autophagy modulators in MEF cells, primary screen, imaging, high-content, MEF GFP-LC3. actives 0.98% (n = 190,000). AID 463193, 2010. calls only at 10 µM (by protocol). MEF GFP-LC3 puncta imaging; test concentration mostly 10 µM;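 active = percentage of spot-positive cells more than 3 SD above its plate mean, without a fluorescence outlier flag or 80% toxicity; inconclusive = no clear call, values can overlap the other calls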;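 also: spot-positive cell cutoff set from DMSO-treated cells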
WT yeast gro inh = growth inhibition of WT strain, primary screen, mitochondrial fusion inhibitor project, WT and mutant strains, chemical genetic; mitochondrial fusion phenotypic screen; inhibition, % at 10 µM; actives 2.1% (n = 190,000); AID 1362, 2008; in the data active = inhibition above about 58%; tested in S. cerevisiae
L major viab = Leishmania major promastigote growth inhibition, primary screen. Leishmania major promastigotes, resazurin fluorescence viability. inhibition, % at 10 µM. actives 9% (n = 200,000). AID 1063, 2008; in the data active = inhibition above about 50%;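 also: promastigotes grown with compound for 44 hours at 28 °C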
Starred values were filed as active, the others as inactive; i = inactive; u = inconclusive; x = no result given; + = active, no number. Sampled rows, rich in hits. Any-hit rate of the full collection: about 11%.

SMILES | Ins promoter up | Insulin prom inh | Autophagy mod | WT yeast gro inh | L major viab
O=[N+]([O-])c1ccccc1OCCCNCc1ccccc1 | x | x | i | 4.5 | 97.8*
O=C(Nc1ccc(F)cc1)c1ccccc1Oc1ccc(C(F)(F)F)cc1[N+](=O)[O-] | -0.99 | -22.2 | i | 65.8* | 97.2*
CN1CCN(CCOC2Cc3ccccc3Sc3ccc(Cl)cc32)CC1 (stereo not given) | -0.29 | -79.3 | i | 87.0 | 66.0*
N#Cc1cccc(C(c2nnnn2C2CCCC2)N2CCC(Cc3ccccc3)CC2)c1 (stereo not given) | -1.6 | 56.2 | i | -5.0 | 64.9*
CN1CCN(S(=O)(=O)c2cccc(C(=O)Nc3sc4c(c3-c3nc5ccccc5[nH]3)CCCC4)c2)CC1 | -2.08 | -20.0 | i | 4.5 | 98.1*
Cc1cc(C)cc(N(CC(=O)NCC2CCCO2)C(=O)CCC(=O)Nc2cc(C)on2)c1 (stereo not given) | 0.39 | 7.1 | i | 99.0* | -3.5
O=C(NNC(=O)c1cccnc1)NC1CCCCC1 | -0.43 | x | i | 2.8 | -2.2
Cc1ccc(NCC(=O)N/N=C/c2cc3ccccc3nc2Cl)cc1 | -0.58 | x | i | 67.9* | 83.7*
CCOc1ccccc1/C=C/C(=O)c1ccc(Cl)cc1 | x | 25.0 | i | 19.4 | 77.8*
CN(Cc1ccccc1)C(=O)Cn1c(=O)oc2cc(S(=O)(=O)N3CCCC3)ccc21 | -0.79 | x | i | 1.8 | 100.2*
O=C(Nc1cc(Sc2ccccn2)cc([N+](=O)[O-])c1)c1cccc(F)c1 | -0.17 | 22.2 | i | 36.2 | 94.6*
CC(C)n1c(SCC(=O)N2c3ccccc3CCc3ccccc32)nc2c1c(=O)n(C)c(=O)n2C | x | -106.7 | i | x | 5.4
O=C(N/N=C/c1cccc([N+](=O)[O-])c1)c1cccc(Br)c1 | -0.56 | -88.2 | i | 3.1 | 1.4
CCOC(=O)C1(CCCc2ccccc2)CCN(C(=O)CCC2=NNC(=O)CC2)CC1 | -1.43 | x | i | -1.9 | 0.4
Cc1cc2oc(=O)cc(CN3CCCc4ccccc43)c2cc1C | -1.28 | x | i | 7.2 | 99.3*
CCN(CC)CCNC(=O)c1ccc(N2CCCCC2)c(NS(=O)(=O)c2ccc(C)cc2)c1 | 0.42 | 57.1 | i | 16.3 | 100.5*
CCn1nnnc1NCc1cccn1C | x | x | i | -15.9 | -5.2
Cc1cc(OCC(=O)N2CCOCC2)c(C(C)C)cc1Cl | 0.48 | -33.3 | i | -11.6 | 80.4*
O=C(NCCCCCCNC(=O)OC1CCS(=O)(=O)C1)OC1CCS(=O)(=O)C1 (stereo not given) | 0.27 | -21.6 | i | 6.8 | -2.4
O=S(=O)(CCSc1nc2ccccc2o1)c1nc2ccccc2s1 | x | 51.7 | + | 12.7 | 98.3*
Cc1cccc(NC(=S)NC2CC3CCCC(C2)N3CC(C)C)c1C (stereo not given) | x | -211.1 | i | 1.2 | 88.8*
COc1cc(NC(=S)N2CCN(C)CC2)c(OC)cc1Cl | 1.73 | x | i | 0.1 | 4.8
CCOC(=O)c1sc(NC(=O)CSc2n[nH]c(-c3ccc(Cl)cc3Cl)n2)c(C#N)c1C | 0.13 | -45.7 | i | 58.0* | -13.3
O=C(CSc1nc2ccccc2[nH]1)N1CCN(S(=O)(=O)c2ccc(Cl)cc2)CC1 | 0.76 | -96.9 | i | -5.3 | 64.5*
CC1CC(C)CN(C(=O)c2cc3cc(Br)cc(Br)c3o2)C1 (stereo not given) | -0.02 | -8.3 | i | 78.3* | 89.6*
SMILES | Ins promoter up | Insulin prom inh | Autophagy mod | WT yeast gro inh | L major viab
COc1ccc(/C=C2\SC(=NCc3ccccc3)N(Cc3ccccc3)C2=O)cc1OC | -0.2 | -8.7 | i | -6.5 | 1.7
CC(C)c1ccc(NC(=S)NCCc2c[nH]c3ccccc23)cc1 | 0.39 | x | i | 67.3* | 43.1
CCc1cccc(N=c2c([N+](=O)[O-])nn(-c3ccc(Cl)cc3)n2O)c1 | -0.62 | -12.7 | i | 18.8 | 37.3
O=C(CSC(=S)N1CCCC1)c1cc(Br)cc(Br)c1O | 0.22 | x | i | 10.8 | 95.2*
O=C(NC1CCCC1)C1CCN(C(=O)c2ccc(-c3ccccc3)cc2)CC1 | 0.54 | x | i | 7.5 | -6.0
Cc1cc(OCCCn2ccnc2)cc(C)c1Cl | -1.83 | 0.0 | i | 66.2* | 89.2*
Cc1ccc(C(=O)NNC(=O)CSc2nnc(-c3ccccc3)n2Cc2ccccc2)cc1 | -0.11 | 7.4 | i | 5.1 | -4.7
Cc1nn(-c2ccccc2)c(N2CCCC2)c1/C=N/NC(=O)c1cc(-c2cccnc2)nc2ccccc12 | -0.89 | x | i | -0.2 | 28.6
OC(c1ccccc1)C1CN(Cc2ccccc2)CCC1(O)c1ccccc1 (stereo not given) | -0.78 | -282.9 | i | 14.9 | 84.8*
O=C(CSc1nnc(CCc2ccccc2)n1-c1ccc(Cl)cc1)NCc1ccccc1 | x | 13.8 | i | 21.1 | 100.0*
Oc1ccc(N=C/C=C/c2cccc(Br)c2)cc1-c1nc2ccccc2s1 | -1.41 | 57.7 | i | 7.8 | -3.5
C=CCN(CC=C)C(=S)NC(=O)Cc1cccc2ccccc12 | -0.06 | x | i | 65.3* | -8.4
COc1cc(CN2CCC(N3CCC(C(=O)N4CCCC4)CC3)CC2)cc2c1OCO2 | -1.84 | x | i | 6.2 | -0.2
COc1ccc(CNC[C@@H](CCCCN(C)Cc2ccc(OC)cc2)N2C[C@H](c3ccccc3)N(CCc3ccc(Cl)c(Cl)c3)C(=O)C2=O)cc1 | u | x | + | 16.0 | 99.7*
O=C(COC(=O)c1ccc2ccccc2c1)NCCCc1ccccc1 | -0.17 | x | i | 2.2 | -7.7
COc1ccc(C2C(C#N)=C(N)Oc3cc4c(cc32)OCO4)cc1 (stereo not given) | -0.9 | 58.1 | i | 1.0 | 96.0*
Cc1ccc(CCNC(=O)C2CCCN(c3nc4ccccc4o3)C2)cc1 (stereo not given) | -0.12 | x | i | 3.4 | -0.1
CC1CCN(C(=O)CSCC(=O)Nc2nc(-c3cccs3)cs2)CC1 | 0.54 | 0.0 | i | 7.6 | -5.7
Clc1ccc(-n2nnnc2-c2cnc(-c3ccncc3)nc2-c2cccs2)cc1 | x | -383.3 | i | 38.2 | 49.5
COc1ccc(CNC(=O)COc2ccc(S(=O)(=O)NC(C)C)cc2)cc1 | -0.26 | 60.0 | i | 4.5 | 64.6*
Cc1cc(C)n2nc(CCCO)nc2n1 | -0.15 | x | i | -12.0 | -7.0
CSc1ccc(C(=S)N2CCN(C(c3ccccc3)c3ccccc3)CC2)cc1 | 0.14 | -50.0 | i | 18.8 | 28.0
CCN(CC)c1ccc(CNc2nc3ccccc3n2C(C)C)cc1 | 0.1 | x | x | x | x
COc1ccc(OC)c(S(=O)(=O)Nc2ccccc2C)c1 | 0.2 | -20.0 | i | 11.6 | 5.5
O=S(=O)(NCC(c1cccnc1)N1CCN(c2ccc(F)cc2)CC1)c1cc(F)ccc1F (stereo not given) | x | -185.7 | i | 4.5 | 95.2*
SMILES | Ins promoter up | Insulin prom inh | Autophagy mod | WT yeast gro inh | L major viab
O=C(NC(c1ccc(Cl)cc1)c1cc(Cl)c2cccnc2c1O)c1cccnc1 (stereo not given) | x | -346.7 | i | -0.3 | 99.0*
Cc1nc2ccccc2c(=O)n1/N=C/c1cccs1 | -0.3 | x | i | -4.9 | 2.9
CC1(C)CC(CC(=O)Nc2nccs2)(c2ccccc2)CCO1 (stereo not given) | -0.07 | x | i | -1.2 | -2.5
O=C(CN1C(=O)CSC1=O)c1ccccc1 | 0.94 | x | i | 20.0 | 10.0
CCN1CCN(Cc2c(O)ccc3c2O/C(=C\C=C\c2ccccc2OC)C3=O)CC1 | 0.45 | -14.3 | i | -2.9 | 69.1*
NC(=O)C1CCN(S(=O)(=O)Cc2ccccc2Cl)CC1 | x | x | i | -10.7 | -5.3
COc1ccccc1C(=O)Nc1ccc(C(=O)c2ccccc2)cc1 | -0.28 | 0.0 | i | 24.4 | 4.2
